# Active and inactive are the calls of the source. Rule for the calls: active = hit-call score of the fitted dose curve at least 0.9, where 1 is the maximum; inactive = score below 0.9.
# What was measured:
# Settings in all cases: mRNA level, 48 h; actives raise or lower the signal
# [1] = read-out: Apolipoprotein A-V (APOA5) gene, APOA5 (gene 116519); assay: LTEA_HepaRG_APOA5: Life Technologies and Expression Analysis (LTEA) Assay for Apolipoprotein A-V (APOA5) gene using HepaRG (AID 2283474)
# Outline: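 Concentration-response of APOA5 expression in HepaRG: eight half-log doses to 100 uM, 48 h, qRT-PCR normalized to ACTB/GAPDH/POLR2A, bidirectional fitting with 0.5% DMSO as baseline.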
# [2] = read-out: Apoptosis regulator Bcl-2 (Homo sapiens) (UniProt P10415); assay: LTEA_HepaRG_BCL2: Life Technologies and Expression Analysis (LTEA) Assay for Bcl-2 gene using HepaRG (AID 2283475);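 note: BCL2 transcript by TaqMan qRT-PCR normalised to ACTB GAPDH and POLR2A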
# Outline: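 Plated human HepaRG cells are exposed to test chemicals for 48 h across eight concentrations from 100 uM downward in half-log steps (0.5% DMSO). BCL2 expression is then measured by qRT-PCR with housekeeping normalisation and fitted bidirectionally against vehicle.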
# [3] = read-out: Bcl-2 (BID) gene, BID (gene 637); assay: LTEA_HepaRG_BID: Life Technologies and Expression Analysis (LTEA) Assay for Bcl-2 (BID) gene using HepaRG (AID 2283476)
# Outline: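 Cells are plated, cultured 48 h, switched to serum-free induction medium, then dosed 48 h (100 uM top, half-log steps, 0.5% DMSO). RNA is isolated and BID expression read by qRT-PCR.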
# Caspase-3 (Homo sapiens) = Caspase-3 (Homo sapiens) (UniProt P42574); assay: LTEA_HepaRG_CASP3: Life Technologies and Expression Analysis (LTEA) Assay for cysteine-aspartic acid protease (CASP3) using HepaRG (AID 2283477)
# Outline: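 Transcript-level assay: CASP3 mRNA in human HepaRG after 48 h treatment, eight half-log concentrations from 100 uM in 0.5% DMSO, quantified by qRT-PCR.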
# [4] = read-out: Cytochrome P450 (CYP24A1), CYP24A1 (gene 1591); assay: LTEA_HepaRG_CYP24A1: Life Technologies and Expression Analysis (LTEA) Assay for Cytochrome P450 (CYP24A1) using HepaRG (AID 2283478)
# Outline: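 Gene expression of CYP24A1 by TaqMan qRT-PCR in HepaRG after 48 h treatment, highest concentration 100 uM; activity fitted in both directions relative to DMSO vehicle.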
# [5] = read-out: Cytochrome P450 (CYP1A2), CYP1A2 (gene 1544); assay: LTEA_HepaRG_CYP1A2: Life Technologies and Expression Analysis (LTEA) Assay for Cytochrome P450 (CYP1A2) using HepaRG (AID 2283479);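 for AC50: TaqMan qRT-PCR transcript level normalized to ACTB GAPDH and POLR2A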
# Outline: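 In duplicate wells, HepaRG cultures maintained in 0.5% DMSO were treated 48 h across an 8-point, half-log series topping at 100 uM; phenobarbital (1 mM) served as induction control. Expression was read by qRT-PCR.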
# [6] = read-out: cysteine-aspartic acid protease (CASP8), CASP8 (gene 841); assay: LTEA_HepaRG_CASP8: Life Technologies and Expression Analysis (LTEA) Assay for cysteine-aspartic acid protease (CASP8) using HepaRG (AID 2283480)
# Outline: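 Concentration-response in duplicate up to 100 uM (half-log steps, 0.5% DMSO) on differentiated HepaRG cultures for 48 h. Expression change of CASP8 mRNA is determined by TaqMan qRT-PCR with housekeeping-gene normalization.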
# [7] = read-out: Cytochrome P450 (CYP2B6), CYP2B6 (gene 1555); assay: LTEA_HepaRG_CYP2B6: Life Technologies and Expression Analysis (LTEA) Assay for Cytochrome P450 (CYP2B6) using HepaRG (AID 2283481)
# Outline: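 Human HepaRG, 48 h dosing, 0.5% DMSO vehicle, top dose 100 uM. CYP2B6 transcript by qRT-PCR, housekeeping-normalized, bidirectional curve fit.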
# [8] = read-out: Cytochrome P450 2C19 (Homo sapiens) (UniProt P33261); assay: LTEA_HepaRG_CYP2C19: Life Technologies and Expression Analysis (LTEA) Assay for CYP2C19 using HepaRG (AID 2283482)
# Outline: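 Endpoint: CYP2C19 mRNA change, bidirectional fit vs 0.5% DMSO. Cells: HepaRG, 48 h exposure, eight-point series topping at 100 uM. Quantitation: qRT-PCR normalized to ACTB, GAPDH, POLR2A.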
# CYP2C9 (gene 1559) = assay: LTEA_HepaRG_CYP2C9: Life Technologies and Expression Analysis (LTEA) Assay for CYP2C9 using HepaRG (AID 2283484)
# Outline: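 Eight-point concentration-response (highest 100 uM, half-log dilutions) in HepaRG cells for 48 h; CYP2C9 expression by qRT-PCR normalized to ACTB, GAPDH, POLR2A. Bidirectional fit, DMSO baseline.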
# CYP2E1 (gene 1571) = assay: LTEA_HepaRG_CYP2E1: Life Technologies and Expression Analysis (LTEA) Assay for CYP2E1 using HepaRG (AID 2283485)
# Outline: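 Readout is qRT-PCR of CYP2E1 mRNA, normalized to three housekeeping genes and fitted bidirectionally against 0.5% DMSO. HepaRG cells were dosed 48 h at eight concentrations, highest 100 uM with half-log dilutions.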
# CYP4A11 (gene 1579) = assay: LTEA_HepaRG_CYP4A11: Life Technologies and Expression Analysis (LTEA) Assay for CYP4A11 using HepaRG (AID 2283486)
# Outline: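 Human hepatic HepaRG cultures receive duplicate 48 h exposures across a concentration-response series topping at 100 uM. Expression changes in CYP4A11 are measured by qRT-PCR relative to DMSO controls.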
# [9] = read-out: Cytochrome P450 3A4 (Homo sapiens) (UniProt P08684); assay: LTEA_HepaRG_CYP3A4: Life Technologies and Expression Analysis (LTEA) Assay for CYP3A4 using HepaRG (AID 2283487)
# Outline: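 HepaRG, 48 h exposure, 8-pt CRC from 100 uM (half-log), 0.5% DMSO, duplicates; serum-free induction medium. Readout: CYP3A4 mRNA, qRT-PCR, ACTB/GAPDH/POLR2A normalization. Bidirectional fit vs DMSO.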
# [10] = read-out: DNA damage-inducible transcript 3 (DDIT3), DDIT3 (gene 1649); assay: LTEA_HepaRG_DDIT3: Life Technologies and Expression Analysis (LTEA) Assay for DNA damage-inducible transcript 3 (DDIT3) using HepaRG (AID 2283488)
# Outline: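 Cells are human HepaRG liver cells treated for 48 h with eight half-log concentrations up to 100 uM in 0.5% DMSO. Transcript levels come from qRT-PCR normalized to three housekeeping genes, with activity fitted in both directions relative to vehicle.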
# [11] = read-out: Pro-epidermal growth factor (Homo sapiens) (UniProt P01133); assay: LTEA_HepaRG_EGF: Life Technologies and Expression Analysis (LTEA) Assay for Epidermal growth factor (EGF) using HepaRG (AID 2283489)
# Outline: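 Concentration-response mRNA assay: HepaRG cells dosed 48 h (max 100 uM, 0.5% DMSO), EGF measured by qRT-PCR and normalized to ACTB/GAPDH/POLR2A.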
# [12] = read-out: Early growth response protein 1 (EGR1) transcription factor, EGR1 (gene 1958); assay: LTEA_HepaRG_EGR1: Life Technologies and Expression Analysis (LTEA) Assay for Early growth response protein 1 (EGR1) transcription factor using HepaRG (AID 2283490)
# Outline: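 EGR1 expression change in human HepaRG after 48 h chemical exposure, assessed by housekeeping-normalized qRT-PCR; concentration-response up to 100 uM, fitted in both directions against DMSO controls.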
# [13] = read-out: Ezrin (EZR), EZR (gene 7430); assay: LTEA_HepaRG_EZR: Life Technologies and Expression Analysis (LTEA) Assay for Ezrin (EZR) using HepaRG (AID 2283491)
# Outline: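 Read-out is EZR transcript level by qRT-PCR, normalized to three housekeeping genes and fitted bidirectionally against the DMSO control. Human HepaRG cells received test chemicals for 48 h at eight half-log concentrations up to 100 uM in 0.5% DMSO.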
# [14] = read-out: Cytochrome P450 3A7 (Homo sapiens) (UniProt P24462); assay: LTEA_HepaRG_CYP3A7: Life Technologies and Expression Analysis (LTEA) Assay for CYP3A7 using HepaRG (AID 2283492)
# Outline: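 qRT-PCR of CYP3A7 in HepaRG lysates after 48 h treatment; concentration-response (8 points, max 100 uM) analysed bidirectionally relative to 0.5% DMSO controls.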
# CYP3A5 (gene 1577) = assay: LTEA_HepaRG_CYP3A5: Life Technologies and Expression Analysis (LTEA) Assay for CYP3A5 using HepaRG (AID 2283493)
# Outline: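 Human HepaRG hepatic cells receive 48 h chemical treatment at eight concentrations (half-log steps from 100 uM) in 0.5% DMSO. Expression of CYP3A5 is quantified by Fluidigm qRT-PCR and normalized to three reference genes.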
# Chain of Cytochrome P450 3A4 (Homo sapiens) (P08684 whole entry, looked up): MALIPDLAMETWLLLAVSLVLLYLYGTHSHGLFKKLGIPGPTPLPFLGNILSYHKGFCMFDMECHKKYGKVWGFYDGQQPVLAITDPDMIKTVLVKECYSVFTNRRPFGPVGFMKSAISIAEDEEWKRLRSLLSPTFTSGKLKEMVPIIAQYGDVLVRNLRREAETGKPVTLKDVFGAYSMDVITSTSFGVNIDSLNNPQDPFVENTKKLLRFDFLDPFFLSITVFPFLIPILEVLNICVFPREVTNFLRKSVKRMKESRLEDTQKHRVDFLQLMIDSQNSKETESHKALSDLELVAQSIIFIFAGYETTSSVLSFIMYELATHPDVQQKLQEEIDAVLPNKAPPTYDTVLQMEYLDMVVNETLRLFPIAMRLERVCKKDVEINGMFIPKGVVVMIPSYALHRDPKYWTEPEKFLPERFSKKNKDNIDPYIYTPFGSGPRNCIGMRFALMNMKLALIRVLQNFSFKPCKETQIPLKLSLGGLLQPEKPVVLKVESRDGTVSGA
# Chain of Apoptosis regulator Bcl-2 (Homo sapiens) (P10415 whole entry, looked up): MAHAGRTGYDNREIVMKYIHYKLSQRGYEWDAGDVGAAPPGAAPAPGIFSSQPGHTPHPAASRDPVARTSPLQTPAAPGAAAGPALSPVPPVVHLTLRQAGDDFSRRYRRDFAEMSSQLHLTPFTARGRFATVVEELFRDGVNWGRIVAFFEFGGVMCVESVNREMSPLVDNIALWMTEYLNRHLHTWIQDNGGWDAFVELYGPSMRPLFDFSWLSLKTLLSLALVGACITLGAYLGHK
# Chain of Cytochrome P450 3A7 (Homo sapiens) (P24462 whole entry, looked up): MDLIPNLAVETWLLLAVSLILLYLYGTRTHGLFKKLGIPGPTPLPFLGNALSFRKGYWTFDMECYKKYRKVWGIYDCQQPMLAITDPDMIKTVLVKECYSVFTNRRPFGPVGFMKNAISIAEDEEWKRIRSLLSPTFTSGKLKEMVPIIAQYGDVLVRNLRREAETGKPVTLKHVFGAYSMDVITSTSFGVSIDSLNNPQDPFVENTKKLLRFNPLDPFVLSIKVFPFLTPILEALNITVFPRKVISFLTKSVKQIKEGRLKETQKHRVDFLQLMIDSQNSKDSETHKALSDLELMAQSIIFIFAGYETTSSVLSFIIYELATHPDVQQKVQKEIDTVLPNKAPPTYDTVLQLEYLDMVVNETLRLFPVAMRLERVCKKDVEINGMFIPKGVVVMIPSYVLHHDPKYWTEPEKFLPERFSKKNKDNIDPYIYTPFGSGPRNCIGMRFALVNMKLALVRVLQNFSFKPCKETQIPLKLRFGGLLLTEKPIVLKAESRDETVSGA
# Chain of Cytochrome P450 2C19 (Homo sapiens) (P33261 whole entry, looked up): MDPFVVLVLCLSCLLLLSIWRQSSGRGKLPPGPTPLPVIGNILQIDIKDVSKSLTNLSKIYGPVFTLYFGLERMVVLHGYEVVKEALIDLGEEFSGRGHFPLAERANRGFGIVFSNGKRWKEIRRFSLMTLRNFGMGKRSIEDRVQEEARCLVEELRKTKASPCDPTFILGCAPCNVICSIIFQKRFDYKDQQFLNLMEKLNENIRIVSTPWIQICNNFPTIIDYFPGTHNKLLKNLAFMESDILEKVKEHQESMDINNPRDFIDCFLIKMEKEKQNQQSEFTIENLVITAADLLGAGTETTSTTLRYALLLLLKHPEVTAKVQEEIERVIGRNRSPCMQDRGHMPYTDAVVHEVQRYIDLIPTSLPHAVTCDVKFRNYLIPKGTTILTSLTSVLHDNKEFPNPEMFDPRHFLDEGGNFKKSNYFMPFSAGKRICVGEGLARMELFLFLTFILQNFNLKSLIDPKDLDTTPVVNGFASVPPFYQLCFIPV
# Chain of Caspase-3 (Homo sapiens) (P42574 whole entry, looked up): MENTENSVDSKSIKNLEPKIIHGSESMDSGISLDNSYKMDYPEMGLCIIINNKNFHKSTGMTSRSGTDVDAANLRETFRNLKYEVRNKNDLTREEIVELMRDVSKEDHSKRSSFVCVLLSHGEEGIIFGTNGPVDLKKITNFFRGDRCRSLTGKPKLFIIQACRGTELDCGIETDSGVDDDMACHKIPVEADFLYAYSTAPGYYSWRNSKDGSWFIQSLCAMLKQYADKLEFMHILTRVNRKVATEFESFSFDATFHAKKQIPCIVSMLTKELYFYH
structure (smiles),measurement,setting,value
C[N+]1(C)CCCCC1,outcome,[1],inactive
same,outcome,[2],inactive
same,outcome,[3],inactive
same,outcome,Caspase-3 (Homo sapiens),inactive
same,outcome,[4],inactive
same,outcome,[5],inactive
same,outcome,[6],inactive
same,outcome,[7],inactive
same,outcome,[8],inactive
same,outcome,CYP2C9 (gene 1559),inactive
same,outcome,CYP2E1 (gene 1571),inactive
same,outcome,CYP4A11 (gene 1579),inactive
same,outcome,[9],inactive
same,outcome,[10],inactive
same,outcome,[11],inactive
same,outcome,[12],inactive
same,outcome,[13],inactive
same,outcome,[14],inactive
same,outcome,CYP3A5 (gene 1577),inactive
CCCCOC(=O)c1ccccc1C(=O)O,outcome,[1],inactive
same,outcome,[2],inactive
same,outcome,[3],inactive
same,outcome,Caspase-3 (Homo sapiens),inactive
same,outcome,[4],inactive
same,AC50,[5],32.8 µM (active)
same,outcome,[6],inactive
same,AC50,[7],10.2 µM (active)
same,outcome,[8],inactive
same,outcome,CYP2C9 (gene 1559),inactive
same,outcome,CYP2E1 (gene 1571),inactive
same,outcome,CYP4A11 (gene 1579),inactive
same,outcome,[9],inactive
same,outcome,[10],inactive
same,outcome,[11],inactive
same,outcome,[13],inactive
same,AC50,[14],12.7 µM (active)
same,outcome,CYP3A5 (gene 1577),inactive
CNC(=O)ON=C(SC)C(=O)N(C)C,outcome,[1],inactive
same,outcome,[2],inactive
same,outcome,[3],inactive
same,outcome,Caspase-3 (Homo sapiens),inactive
same,outcome,[4],inactive
same,outcome,[5],inactive
same,AC50,[6],369 nM (active)
same,outcome,[7],inactive
same,outcome,[8],inactive
same,outcome,CYP2C9 (gene 1559),inactive
same,outcome,CYP2E1 (gene 1571),inactive
same,outcome,CYP4A11 (gene 1579),inactive
same,outcome,[9],inactive
same,outcome,[10],inactive
same,outcome,[11],inactive
same,outcome,[12],inactive
same,outcome,[13],inactive
same,outcome,[14],inactive
same,outcome,CYP3A5 (gene 1577),inactive

# From PubChem BioAssay (EPA / NIEHS)
